# Sampled rows, rich in hits. Any-hit rate of the full collection: about 19%.
# HT1080 IDH1KD tx: toxicity to HT-1080 IDH1 knockdown cells (counter line) | HT-1080 IDH1 knockdown viability, ATP luminescence, 48 h | Potency, µM (titrated, usually from 46.1 µM), inactives show at the highest dose activity, negative = toxicity, most hits filed as cytotoxic | 360,000 tested, 2% active | AID 686971;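 further: 0% = DMSO wells and -100% = cell-free medium wells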
#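 Knockdown cells (IDH1KD HT-1080) received compounds 2 h after plating at 750 cells/well and were kept 48 h at 37 °C in 5% FBS RPMI. A CellTiter-Glo luminescence read gave % activity for curve fitting.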
# KB-3-1 tox: KB-3-1 parental cell cytotoxicity; KB-3-1 viability, CellTiter-Glo ATP luminescence, 72 h; Potency, µM (series often up to 46.1 µM), most hits filed as cytotoxic; 400,000 tested, 1.4% active; AID 1347075; further: nearly all actives have a fitted effect of over 60% in size
#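 Multi-concentration cytotoxicity screen in KB-3-1 cells grown in DMEM lacking phenol red with 10% FBS. After 72 h at 37 °C with compound, ATP-dependent luminescence was recorded.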
# HT1080-NT tox: kills 2HG-producing HT-1080-NT fibrosarcoma cells | Potency, µM (series often up to 46.1 µM), for inactives: at the highest dose activity, negative = less viability, actives largely listed as cytotoxic | 360,000 tested, 1.6% active | HT-1080-NT fibrosarcoma viability, CellTiter-Glo ATP luminescence, 48 h;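 further: NT is the 2HG producing partner of a matched IDH1 knockdown line; 0% = DMSO-treated cells and -100% = media-only wells without cells; nearly all actives have a fitted effect of over 55% in size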
#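 750 cells/well, RPMI + 5% FBS; 2 h settle, compound pin-transfer, 48 h at 37 degrees C. CellTiter-Glo 10 min RT, luminescence. Normalized to DMSO and media-only wells.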
# TDP1 cell noCPT: qHTS for Inhibitors of human tyrosyl-DNA phosphodiesterase 1 (TDP1): qHTS in cells in absence of CPT | DT40 Tdp1-/- hTDP1 cells, no CPT, ATP luminescence, 48 h | Potency, µM (series often up to 46.2 µM), inactives show at the top dose activity change, negative = growth inhibition, actives largely listed as inhibitors | 420,000 tested, 15% active; further: nearly all actives have a fitted effect of over 55% in size
#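 Cells were dispensed at 400 per well, compounds added by pin tool, plates incubated ≥48 hr at 37 °C, then CellTiter-Glo added for 30 min at room temperature before luminescence reading. Line: DT40 Tdp1-/- complemented with hTDP1; camptothecin omitted.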
# TDP1 cell CPT: growth inhibition of DT40 Tdp1-/-;hTDP1 cells with camptothecin (screen for TDP1 inhibitors). chicken DT40 Tdp1-/-;hTDP1 cells + 20 nM CPT, ATP luminescence, 48 h. Potency, µM (doses to about 46.2 µM), inactives show at the highest dose activity change, negative = growth inhibition, hits mostly inhibitors. 420,000 tested, 12% active. AID 686979; further: nearly all actives have a fitted effect of over 55% in size
#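 Cell growth measured by CellTiter-Glo luminescence after a minimum 48 h, 37 C compound exposure with 20 nM CPT in Tdp1-knockout DT40 cells stably expressing hTDP1, seeded 400/well; qHTS titration format.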
# KB-V1 MDR tox: kills drug-selected multidrug resistant KB-V1 cells | KB-V1 MDR cells viability, CellTiter-Glo, 72 h | 400,000 tested, 3.4% active | Potency, µM (top dose mostly 46.1 µM), actives largely listed as cytotoxic | AID 1347076; further: nearly all actives have a fitted effect of over 60% in size
#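 Cytotoxicity toward P-gp-expressing KB-V1 cells was determined as loss of CellTiter-Glo luminescence after 72 h at 37 degrees C. Compounds were tested in quantitative HTS format across a concentration range, with curves fitted to normalized data.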
# * = called active by the depositor; i = inactive; ? = inconclusive; . = not tested or not shown; ! = a repeat was not active; [ ] = another dose, or the depositor's remark. The call rests on the fitted dose curve; in most records, active means well fitted curve in the direction sought with a large enough effect; inconclusive means small, poorly fitted or top-dose-only effect, or another doubt; inactive means no such curve, though single readings can be large; an effect the other way counts as inactive or inconclusive. Unless noted, on the % scale 0 is the no-effect control and ±100 the full control effect; potency means the concentration at half of the fitted maximal effect.
SMILES,HT1080 IDH1KD tx,KB-3-1 tox,HT1080-NT tox,TDP1 cell noCPT,TDP1 cell CPT,KB-V1 MDR tox
COc1cc2[nH]c(=O)n(CCCCCC(=O)N3CCN(c4ccccc4)CC3)c(=O)c2cc1OC,-13%,i,-5%,16µM*,21µM*,?
COc1ccc(OC)c(CCNC(=O)CCC(=O)N2CCOc3ccc(C)cc32)c1,5%,i,11%,?,23µM*,i
Cc1ccc(NC(=O)CCc2nnc3n(C)c(=O)c4sccc4n23)cc1C,.,i,.,-3%,-12%,i
CC1=C(C(=O)N2CCCCCC2)CC(CC(=O)NCCc2ccccn2)C(=O)N1CCCN1CCCC1=O (configuration not stated),5%,.,25%,3%,?,i
Cc1ccc(NC(=O)CN2C(=O)COc3ccc(S(=O)(=O)N4CCCCCC4)cc32)cc1Cl,.,.,.,15µM*,21µM*,.
CC(C)c1ccc(COc2ccc(C(=O)N3CCOCC3)cc2)cc1,-19%,i,-12%,23µM*,?,?
C=C1C(N)CC2CC1C2(C)C (configuration not stated),.,.,.,-4%,6%,.
COc1cccc(CN2CCC3(CCC(CNC(=O)c4ccco4)O3)CC2)c1OC (configuration not stated),.,.,.,-21%,7%[9.04 µM],.
COc1ccc(CCn2c(N)c(C(=O)NCc3ccco3)c3nc4ccccc4nc32)cc1OC,18µM*,i,?,16µM*,23µM*,i
CC(=O)NCCC(=O)Nc1cccc(S(=O)(=O)N(C)c2ccccc2)c1,3%,i,-5%,3%,-7%,i
CC1=C([N+](=O)[O-])C(c2ccc3c(c2)OCO3)N(C)C(=O)N1C (configuration not stated),-3%,i,9%,21µM*,8.2µM*,i
O=C(NCCCN1CCCC1=O)c1ccc(Cl)c(S(=O)(=O)N2CCCCC2)c1,-3%,i,-4%[9.24 µM],4%,-10%,i
O=C(C[C@H]1CC[C@@H]2[C@H](COC[C@H](O)CN2Cc2cccc(C(F)(F)F)c2)O1)NCCc1ccccc1,?,i,-20%,13µM*,21µM*,?
COc1ccccc1-c1cncnc1NCc1cccc(C)c1,.,.,.,21µM*,?,.
O=c1c2ccccc2[nH]c2ccccc12,-1%,i,-3%,16µM*,8.2µM*,i
CCC(=O)N1CCCC1(C)C(=O)NCc1ccc(SC)cc1 (configuration not stated),2%,i,-3%,-8%,-10%,i
COCc1c(C(=O)N2CCN(C(C)C)CC2)cnn1-c1nccc(-c2cc(C)sc2C)n1,.,.,.,-11%,3%,.
COc1cc(CN(C(=O)COc2ccc(Cl)cc2)c2ccccn2)cc(OC)c1OC,.,i,.,8.2µM*,18µM*,i
O=C(Nc1ccc(-c2cn3cccnc3n2)cc1)c1ccccc1F,.,.,.,16µM*,?,.
COc1ccccc1N1CCN(C(=O)c2cccc(S(=O)(=O)NCc3cccnc3)c2)CC1,-4%,i,0%,?,16µM*,?
CC(C)c1ccc(NC(=O)CCS(=O)(=O)c2ccc(Br)s2)cc1,.,i,.,16µM*,18µM*,i
COc1ccc(C(=O)Nc2ccccc2C(=O)NCc2cccnc2)cc1OC,1%,.,0%,-9%,3%,.
O=C(Cc1ccc(Cl)cc1)Nc1ccccc1N1CCN(C(=O)c2ccccc2)CC1,-30%,i,-16%,21µM*,?,?
C[C@@H]1CN([C@@H](C)CO)C(=O)c2cc(NC(=O)C3CCCCC3)ccc2O[C@@H](C)CCCCO[C@@H]1CN(C)Cc1ccncc1,5%,i,12%,-21%,-20%,i
COc1ccc(OC)c(NC(=O)c2cnc(Nc3ccccc3OC)c3ccccc23)c1,?,7.3µM*,?,5.8µM*,5.2µM*,6.5µM*
SMILES,HT1080 IDH1KD tx,KB-3-1 tox,HT1080-NT tox,TDP1 cell noCPT,TDP1 cell CPT,KB-V1 MDR tox
CC(C)c1ccc(N2C=Nc3ccc(C(C)C)cc3C2)cc1,23µM*,?,?,?,?,i
COc1cc(CNc2ncnc3c2ncn3[C@H]2CN(Cc3ccc4c(c3)OCO4)C[C@@H](CO)O2)cc(OC)c1OC,20%,i,-2%,?,?,i
CC[C@H](C)[C@H](NC(=O)OCC1c2ccccc2-c2ccccc21)C(=O)O,.,.,.,-3%,-11%,.
C=C(C)C1CC=C(C)/C(=N/NC(=O)c2ccc(NC(=O)CCC)cc2)C1 (configuration not stated),-4%,i,5%[9.24 µM],-14%,-14%,i
CC(C)c1ccc(CN2CCN(C(=O)CCl)CC2)cc1,?,?,?,0.73µM*,1.2µM*,?
O=C(NC(c1ccccc1)c1ccc2ccccc2n1)C1CCN(CCOc2ccc(Cl)cc2)CC1 (configuration not stated),4.1µM*,?,3.7µM*,16µM*,23µM*,?
CCOc1ccccc1Nc1nnc(SCC(=O)Nc2cccc(S(=O)(=O)NC3=NCCCCC3)c2)s1,-9%,i,-3%,18µM*,23µM*,i
CCOc1ccc(-c2cc(CCCC(=O)NCc3ccc(C)cc3)no2)cc1,0%,i,-5%,-24%,-22%,i
COC(=O)c1cc(C)sc1NC(=O)c1cccnc1,3%,i,0%,-21%,3%,i
CC(=O)c1c(C)[nH]c(C(=O)CSc2nnc(-c3ccco3)n2Cc2ccccc2)c1C,-20%,i,-1%,16µM*,23µM*,18µM*
CCOC(=O)C1=C(C)C(c2ccc(OC)cc2)NC(=O)N1 (configuration not stated),-3%,i,2%,-15%,2%,i
Cc1cccc(NC(=O)CCCN2C(=O)C(c3ccccc3)Oc3cccnc32)c1C (configuration not stated),-3%,i,3%,?,?,i
Cc1cc(C)c2c(c1)CC(C)(C)CC2=O,-1%,i,-3%,1%,25%,i
CCCc1nnc(NC(=O)c2ccc(S(=O)(=O)N(C)c3ccccc3OC)cc2)s1,-5%,i,-6%,?,-5%,15µM*
O=C(COc1ccc(NS(=O)(=O)c2ccc(F)cc2)cc1)N1CCOCC1,6%,i,0%,-21%,-2%,i

# Compound activity from PubChem BioAssay.
